Reference: PubChem BioAssay (NCATS)
Records with an inconclusive call do not appear. Calls of active or inactive are those of the source. Calls come from the whole dose curve; as a rule, active = well fitted inhibition curve with a large enough effect; inconclusive = small, poorly fitted or top-dose-only effect; inactive = flat fitted curve, though single readings scatter.

Assays:
[1] = Drug repurposing screens with cells derived from glioblastoma tumor samples (AID 1345199); conditions: GBM patient neurospheres viability, ATP luminescence, 48 h; note: nearly all actives have a fitted effect of over 40% in size
Outline: (§1)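 Primary testing used CD133+ neurospheres from four GBM patients, seven concentrations, 48 h exposure and ATP-based viability; confirmation added three slower-growing patient lines.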

astro = control astrocytes; test: as above; conditions: viability, ATP luminescence, 48 h; series mostly up to 45.9 µM
Outline: as §1

[2] = at 45.9 µM (top of the series), tumour line B
[3] = at 45.9 µM (top of the series), tumour line D
[4] = at 46 µM (top of the series), tumour line A
[5] = at 46.1 µM (top of the series), tumour line C
[6] = at 20 µM (top of the series), tumour line C
[7] = at 21.2 µM (top of the series), tumour line B
[8] = at 21.2 µM (top of the series), tumour line D
[9] = at 21.3 µM (top of the series), tumour line A
% is set by controls: 0 for no effect and ±100 for the full control effect; potency is the fitted concentration of half-maximal effect.

CC(=O)OCC(=O)[C@@]1(O)CC[C@H]2[C@@H]3CCC4=CC(=O)CC[C@]4(C)C3=CC[C@@]21C
inactive: activity, negative = cell killing [1, 2] -7.95% | activity, negative = cell killing [1, 3] 3.12% | activity, negative = cell killing [1, 4] -15.3% | activity, negative = cell killing [1, 5] -8.95% | Potency (astro)

CC/C(=C(/CC)c1ccc(OP(=O)(O)O)cc1)c1ccc(OP(=O)(O)O)cc1
inactive: activity, negative = cell killing [1, 2] -16% | activity, negative = cell killing [1, 3] -11.4% | activity, negative = cell killing [1, 4] -22.6% | activity, negative = cell killing [1, 5] -17.3% | Potency (astro)

CO/N=C(\C(=O)N[C@@H]1C(=O)N2C(C(=O)O)=CCS[C@H]12)c1csc(N)n1
inactive: activity, negative = cell killing [1, 2] -10.9% | activity, negative = cell killing [1, 3] -17.7% | activity, negative = cell killing [1, 4] -10.3% | activity, negative = cell killing [1, 5] -14% | Potency (astro)

CN1CCc2c(c3ccccc3n2Cc2ccccc2)C1
active: Potency ([1]; tumour line A) 5.62 µM
inactive: activity, negative = cell killing [1, 6] -5.19% | activity, negative = cell killing [1, 7] -12.3% | activity, negative = cell killing [1, 8] -14.4% | Potency (astro)

CC(C)(C)NCC(O)CSc1nc(-c2ccc(C(N)=O)s2)cs1 (stereo not given)
inactive: activity, negative = cell killing [1, 2] -20.2% | activity, negative = cell killing [1, 3] -9.92% | activity, negative = cell killing [1, 5] -12.2% | Potency (astro)
active: Potency ([1]; tumour line A) 17.8 µM

O=C(O)CN(CC(=O)O)CC1=CC2C(=CC1=O)Oc1cc(O)c(CN(CC(=O)O)CC(=O)O)cc1C21OC(=O)c2ccccc21 (stereo not given)
inactive: activity, negative = cell killing [1, 2] -10.9% | activity, negative = cell killing [1, 3] -10.1% | activity, negative = cell killing [1, 4] -21.2% | activity, negative = cell killing [1, 5] -24.7% | Potency (astro)

COC(=O)C(CN)c1c[nH]c2ccc(OC)cc12 (stereo not given)
inactive: activity, negative = cell killing [1, 2] -10.3% | activity, negative = cell killing [1, 3] -14.4% | activity, negative = cell killing [1, 4] -30.9% | activity, negative = cell killing [1, 5] -0.904% | Potency (astro)

CC(C)NCC(O)COc1ccccc1-n1cccc1 (stereo not given)
active: Potency ([1]; tumour line C) 25.9 µM
inactive: activity, negative = cell killing [1, 2] -14.4% | activity, negative = cell killing [1, 3] -7.4% | activity, negative = cell killing [1, 4] 15.7% | Potency (astro)

O=C(O)c1ccc(NC2OC[C@@H](O)[C@H](O)[C@H]2O)cc1 (stereo not given in full)
inactive: activity, negative = cell killing [1, 2] -2.93% | activity, negative = cell killing [1, 3] 0.684% | activity, negative = cell killing [1, 4] -26.5% | activity, negative = cell killing [1, 5] -13.1% | Potency (astro)

CCCOc1cc(N)ccc1C(=O)OCCN(CC)CC
inactive: activity, negative = cell killing [1, 6] 3.99% | activity, negative = cell killing [1, 7] -3.15% | activity, negative = cell killing [1, 8] -24.1% | activity, negative = cell killing [1, 9] 3.16% | Potency (astro)

COC(=O)[C@H]1[C@H]2C[C@@H]3c4[nH]c5cc(OC)ccc5c4CCN3C[C@H]2C[C@H](OC)[C@@H]1OC
active: Potency ([1]; tumour line A) 11.2 µM
inactive: activity, negative = cell killing [1, 2] -8.25% | activity, negative = cell killing [1, 3] -1.56% | activity, negative = cell killing [1, 5] -6.43% | Potency (astro)

CC(=O)Oc1cccc(C(=O)O)c1OC(C)=O
inactive: activity, negative = cell killing [1, 2] -9% | activity, negative = cell killing [1, 3] -8.06% | activity, negative = cell killing [1, 4] -12.3% | activity, negative = cell killing [1, 5] -14.6% | Potency (astro)

Nc1nc(/C(=C/CC(=O)O)C(=O)N[C@@H]2C(=O)N3C(C(=O)O)=CCS[C@H]23)cs1
inactive: activity, negative = cell killing [1, 2] -0.0909% | activity, negative = cell killing [1, 3] -11.4% | activity, negative = cell killing [1, 4] 12.2% | activity, negative = cell killing [1, 5] 20.6% | Potency (astro)

CCCC(=O)Nc1c(I)cc(I)c(CC(CC)C(=O)O)c1I (stereo not given)
inactive: activity, negative = cell killing [1, 2] -12.8% | activity, negative = cell killing [1, 3] 14.7% | activity, negative = cell killing [1, 4] -17.5% | activity, negative = cell killing [1, 5] -13.2% | Potency (astro)

COc1ccc([C@@H]2CC(=O)c3c(O)cc(O[C@@H]4O[C@H](CO[C@@H]5O[C@@H](C)[C@H](O)[C@@H](O)[C@H]5O)[C@@H](O)[C@H](O)[C@H]4O)cc3O2)cc1O
inactive: activity, negative = cell killing [1, 6] -7.12% | activity, negative = cell killing [1, 7] -4.88% | activity, negative = cell killing [1, 8] -12.7% | activity, negative = cell killing [1, 9] -11.4% | Potency (astro)

Cn1cc(NC(=O)c2cc(NC(=O)c3cc(NC=O)cn3C)cn2C)cc1C(=O)NCCC(=N)N
inactive: activity, negative = cell killing [1, 2] -15.1% | activity, negative = cell killing [1, 3] -11.2% | activity, negative = cell killing [1, 4] -20.5% | activity, negative = cell killing [1, 5] -26.2% | Potency (astro)

NC[C@H]1O[C@H](O[C@H]2[C@H](O)[C@@H](O[C@H]3O[C@H](CO)[C@@H](O)[C@H](N)[C@H]3O)[C@H](N)C[C@@H]2N)[C@H](N)C[C@@H]1O
inactive: activity, negative = cell killing [1, 6] 1.26% | activity, negative = cell killing [1, 7] -9.72% | activity, negative = cell killing [1, 8] -3.61% | activity, negative = cell killing [1, 9] -18.4% | Potency (astro)

COC(=O)[C@@H](N)CS
inactive: activity, negative = cell killing [1, 2] 4.89% | activity, negative = cell killing [1, 3] -8.33% | activity, negative = cell killing [1, 4] -26.1% | activity, negative = cell killing [1, 5] 4.09% | Potency (astro)

CC(C)(O/N=C(\C(=O)N[C@@H]1C(=O)N2C(C(=O)[O-])=C(C[n+]3ccccc3)CS[C@H]12)c1csc(N)n1)C(=O)O
inactive: activity, negative = cell killing [1, 6] -8.81% | activity, negative = cell killing [1, 7] -13.9% | activity, negative = cell killing [1, 8] 1.29% | activity, negative = cell killing [1, 9] -19.8% | Potency (astro)

NC[C@H]1O[C@H](O[C@H]2[C@H](O)[C@@H](O[C@H]3O[C@H](CO)[C@@H](O)[C@H](N)[C@H]3O)[C@H](N)C[C@@H]2N)[C@H](O)[C@@H](O)[C@@H]1O
inactive: activity, negative = cell killing [1, 6] 3.71% | activity, negative = cell killing [1, 7] -14.2% | activity, negative = cell killing [1, 8] 0.603% | activity, negative = cell killing [1, 9] -23.6% | Potency (astro)
